In PubChem BioAssay (NCI):
This is part of a sample that, as a whole, favours compounds with a hit. Of some 79,000 tested, about 15% had one in any assay. Rule as the data show it: active = growth inhibition above about 70%; inactive = the rest.

Legend:
[1] = NCI Yeast Anticancer Drug Screen. Data for the rad50 strain (AID 155);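 also: 0% = growth of vehicle-only cultures of the same strain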; conditions: S. cerevisiae rad50 strain growth inhibition; at 50.0 µM; stronger effect = higher value
Method in brief: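 Genetically altered yeast (DNA repair pathway); compound treatment; growth inhibition vs vehicle ctrl.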

[2] = NCI Yeast Anticancer Drug Screen. Data for the mec2-1 strain (AID 157); conditions: S. cerevisiae mec2-1 strain, at 50.0 µM, stronger effect = higher value
Method in brief: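 Growth inhibition is read against vehicle-treated controls after compound exposure of the mec2-1 yeast strain, which is defective in DNA damage repair or cell cycle control.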

[3] = NCI Yeast Anticancer Drug Screen. Data for the sgs1 mgt1 strain (AID 161);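 also: 0% = growth of cultures given vehicle only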; conditions: S. cerevisiae sgs1 mgt1 strain, at 50.0 µM, stronger effect = higher value
Method in brief: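 Compounds are added to genetically altered yeast, and growth is compared with cultures given vehicle alone to give percent inhibition.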

[4] = NCI Yeast Anticancer Drug Screen. Data for the cln2 rad14 strain (AID 165);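 also: 0% = growth equal to vehicle treated cultures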; conditions: S. cerevisiae cln2 rad14 strain, at 50.0 µM, stronger effect = higher value
Method in brief: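 Growth inhibition, relative to vehicle-treated controls, is the read-out. The test organism is a yeast strain with defined genetic alterations, cln2 rad14.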

[5] = NCI Yeast Anticancer Drug Screen. Data for the bub3 strain (AID 167); conditions: S. cerevisiae bub3 mutant strain, at 50.0 µM, stronger effect = higher value
Method in brief: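 Yeast carrying a defined mutation is treated with each compound, and growth is compared with that of vehicle-exposed cells to give inhibition.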

[6] = NCI Yeast Anticancer Drug Screen. Data for the mlh1 rad18 strain (AID 175); conditions: S. cerevisiae mlh1 rad18 strain growth inhibition; at 50.0 µM; stronger effect = higher value
Method in brief: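 Cells of a genetically altered yeast strain, deficient in DNA damage repair, were treated with compound. Their growth was then compared with that of vehicle-treated cultures to give inhibition.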

Measured: growth inhibition

CCC1(CC)C(=O)N=C(c2ccccc2)N1C
inactive: [1] -5.55% | [2] -5.75% | [3] 8.15% | [4] -16% | [5] -2.3% | [6] -10.7%

Nc1c(-c2nc3ccccc3s2)[n+]([O-])c2ccccc2[n+]1[O-]
inactive: [1] 7.45% | [2] 20.6% | [3] 19% | [4] 29.6% | [5] -57.8% | [6] 15.9%

Cn1nnn2c(-c3ccccc3)nnc12
inactive: [1] 15.4% | [2] -2.45% | [3] -5.45% | [4] -10.8% | [5] 0.8% | [6] -5.3%

CCOC(=O)NN(C(=O)OCC)c1c(NC)n(C)c(=O)n(C)c1=O
inactive: [1] -23.4% | [2] 7.1% | [3] -7.7% | [4] -23.8% | [5] 11.1% | [6] 13.3%

O=C(/C=C/c1ccc(Cl)cc1)c1ccncc1
inactive: [1] 33.5% | [2] 0% | [3] 11.6% | [4] 18% | [5] 16.1% | [6] 33.9%

CC1(C)S[C@@H]2[C@H](NC(=O)/C=C/c3ccccc3)C(=O)N2[C@H]1C(=O)O
inactive: [1] 15.3% | [2] 9.5% | [3] 9.2% | [4] 0.6% | [5] 25.6% | [6] -5.5%

CC(C)(C)CC(C)(C)NC(=O)CCl
inactive: [1] -6.05% | [2] 2.15% | [3] 2.6% | [4] -4.85% | [5] 10.3% | [6] -5.45%

C=CCNC(=S)/N=C/C(C(=O)Nc1ccccc1)=C(/C)O
inactive: [1] -55.6% | [2] -18.1% | [3] -41.2% | [4] -27.2% | [5] -50.9% | [6] -20.6%

CCC(CC)=C(c1ccc(C)cc1)c1ccc(C)cc1
inactive: [1] -25.2% | [2] -12.7% | [3] -1.9% | [4] -52.8% | [5] 4.7% | [6] -12.4%

COc1ccc(C2CC(=O)C(C(=O)OC3CCCCC3)C2c2ccc(OC)cc2)cc1 (stereo unspecified)
inactive: [1] 13.9% | [2] 16.2% | [3] 15.8% | [4] 28.1% | [5] -3.25% | [6] 19.5%

NC(C(=O)O)C(C(F)(F)F)C(F)(F)F (stereo unspecified)
inactive: [1] 0.95% | [2] -15.2% | [3] 4.5% | [4] 1.55% | [5] -15.7% | [6] 6.5%

O=C(OCOC(=O)c1ccccc1)c1ccccc1
inactive: [1] -23.1% | [2] -5.95% | [3] -8.6% | [4] -18.5% | [5] -4.7% | [6] -6.55%

CC1(C)C[C@@H]2C1CCC1(C)CC2(O)CC[C@H]1O (stereo partly specified)
inactive: [1] -23.6% | [2] -35% | [3] -24.8% | [4] 14.4% | [5] 2.3% | [6] -17.9%

CCOC(=O)c1ccc(-n2cnc(-c3ccc([N+](=O)[O-])cc3)c2)cc1
inactive: [1] -4.55% | [2] -7.2% | [3] -8.8% | [4] -7.15% | [5] -1.15% | [6] -16.2%

O=C1CCC2(CC1)SCCCS2
inactive: [1] -0.6% | [2] -21.5% | [3] -16.1% | [4] 20.9% | [5] -7.3% | [6] -17.1%

[O-][n+]1onc2c1CCC(=N\O)/C2=N/Nc1ccccc1
inactive: [1] -1.55% | [2] -1.05% | [3] -15.1% | [4] 34.9% | [5] 18.6% | [6] 11.3%

COc1ccc(C23C(=O)c4ccccc4N2O[C@H]2C(=O)N(c4ccccc4)C(=O)[C@H]23)cc1 (stereo partly specified)
inactive: [1] -22.2% | [2] 20.1% | [3] -36.5% | [4] 7.9% | [5] -30.6% | [6] -21.1%

Nc1[nH]n(-c2ccccc2)c(=O)c1/C=N/C(=S)N=Nc1c(O)[nH]c2ccccc12
inactive: [1] 1.5% | [2] -0.3% | [3] 41% | [4] 1.5% | [5] 9.35% | [6] 24.8%

Cc1cc(C)cc(NC(=O)CCC(=O)C2CCC/C2=N\NC(=O)C(=O)NN)c1 (stereo unspecified)
inactive: [1] 3.95% | [2] -2.7% | [3] -20.6% | [4] 2.1% | [5] 5.2% | [6] -6.8%

O=C1N=C2C=CC=CN2CC1O (stereo unspecified)
inactive: [1] -0.4% | [2] -11.2% | [3] -7.7% | [4] -13.2% | [5] 11.5% | [6] 15.3%

CCOP(=O)(Cc1ccc(CP(=O)(OCC)OCC)n1C)OCC
inactive: [1] -6.15% | [2] -7.5% | [3] -13.7% | [4] 17.4% | [5] -4.7% | [6] 15.1%
